IL1B secr inh: blocks inflammasome-driven IL-1 beta release. THP-1 LPS/ATP IL-1B secretion, AlphaLISA, 16 h; active compounds read low. activity change, % at 57.5 µM. 360,000 compounds, 4.7% hits; in the data active = activity change below about -50%; inconclusive = mostly about -30% to -49%
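THP-1 cells pretreated 1 hr with compounds (up to 57.5 uM final), then stimulated with LPS (250 ng/mL final) plus ATP (1.25 mM final); secreted IL-1B measured by AlphaLISA after 16 hr, decreased signal indicating inhibition.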
ALOX12 inh: ALOX12 (human) lipoxygenase inhibition. purified 12hLO, xylenol orange hydroperoxide absorbance. 580,000 compounds, 1.1% hits. Potency, µM (top dose mostly 108 µM), without a hit: top-dose activity change, negative = inhibition, usual class: inhibitors. AID 1671190. P18054; also: potency is read from the fitted curve at half-maximal effect
Target sequence (P18054 whole entry, looked up): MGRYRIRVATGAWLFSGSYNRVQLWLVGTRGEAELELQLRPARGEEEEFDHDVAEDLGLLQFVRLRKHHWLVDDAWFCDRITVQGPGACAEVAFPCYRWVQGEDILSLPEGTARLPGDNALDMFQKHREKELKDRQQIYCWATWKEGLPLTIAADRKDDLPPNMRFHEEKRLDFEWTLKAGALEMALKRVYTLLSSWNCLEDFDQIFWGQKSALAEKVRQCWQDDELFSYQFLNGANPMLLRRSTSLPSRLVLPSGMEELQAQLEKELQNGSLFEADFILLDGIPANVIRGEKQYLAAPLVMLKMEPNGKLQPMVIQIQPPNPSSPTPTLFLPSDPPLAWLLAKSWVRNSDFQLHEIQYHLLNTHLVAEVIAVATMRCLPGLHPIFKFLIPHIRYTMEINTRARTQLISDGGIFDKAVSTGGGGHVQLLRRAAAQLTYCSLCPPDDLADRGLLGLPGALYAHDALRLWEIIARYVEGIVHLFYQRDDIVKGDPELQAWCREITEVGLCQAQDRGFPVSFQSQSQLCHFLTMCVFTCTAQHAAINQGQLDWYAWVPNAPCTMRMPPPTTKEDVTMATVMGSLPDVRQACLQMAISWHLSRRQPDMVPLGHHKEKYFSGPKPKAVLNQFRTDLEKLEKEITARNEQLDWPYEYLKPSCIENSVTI
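Purified human 12hLO (150 nM final) in 25 mM Hepes, 0.01% Triton X-100, pH 7.0 was preincubated 15 min at room temperature with compound. Then 40 uM arachidonic acid was added, 30 min. Hydroperoxide was read by Fe-XO absorbance ratio 573/405 nm.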
DT40 TDP1 no CPT: qHTS for Inhibitors of human tyrosyl-DNA phosphodiesterase 1 (TDP1): qHTS in cells in absence of CPT; DT40 Tdp1-/- hTDP1 cells, no CPT, ATP luminescence, 48 h; Potency, µM (series often up to 46.2 µM), for inactives: top-dose activity change, negative = growth inhibition, most hits filed as inhibitors; 420,000 compounds, 15% hits; also: potency is read from the fitted curve at half-maximal effect; nearly all actives have a fitted effect of over 55% in size
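Luminescent ATP content (CellTiter-Glo) served as the growth readout. Knockout chicken DT40 cells expressing human TDP1 were exposed to compounds without camptothecin for a minimum 48 hr at 37 °C.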
TDP1 cell CPT: DT40-hTDP1 cell growth loss with CPT; AID 686979; Potency, µM (titrated, usually from 46.2 µM), without a hit: at the top dose activity change, negative = growth inhibition, actives largely listed as inhibitors; 420,000 compounds, 12% hits; chicken DT40 Tdp1-/-;hTDP1 cells + 20 nM CPT, ATP luminescence, 48 h; also: potency is read from the fitted curve at half-maximal effect; nearly all actives have a fitted effect of over 55% in size
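Cell growth measured by CellTiter-Glo luminescence after a minimum 48 h, 37 C compound exposure with 20 nM CPT in Tdp1-knockout DT40 cells stably expressing hTDP1, seeded 400/well; qHTS titration format.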
HT1080 IDH1KD tx: kills HT-1080 cells with IDH1 knockdown | HT-1080 IDH1 knockdown viability, ATP luminescence, 48 h | Potency, µM (top dose mostly 46.1 µM), without a hit: at the highest dose activity, negative = toxicity, hits mostly cytotoxic | 360,000 compounds, 2% hits | AID 686971;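 also: potency is read from the fitted curve at half-maximal effect; 0% = DMSO wells and -100% = cell-free medium wells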
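CellTiter-Glo luminescence after 48 h compound exposure at 37 degrees C of IDH1-knockdown HT-1080 cells in 5% FBS RPMI. %Activity scaled between DMSO wells and cell-free media wells, with curves fitted and assigned curve classes.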
HT1080-NT tox: kills 2HG-producing HT-1080-NT fibrosarcoma cells; Potency, µM (doses to about 46.1 µM), for inactives: at the highest dose activity, negative = less viability, actives largely listed as cytotoxic; AID 686970; 360,000 compounds, 1.6% hits; HT-1080-NT fibrosarcoma viability, CellTiter-Glo ATP luminescence, 48 h;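 also: NT is the 2HG producing partner of a matched IDH1 knockdown line; potency is read from the fitted curve at half-maximal effect; 0% = DMSO-treated cells and -100% = media-only wells without cells; nearly all actives have a fitted effect of over 55% in size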
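Viability by CellTiter-Glo luminescence after 48 h compound exposure at 37C of HT-1080-NT cells (750/well, RPMI, 5% FBS). % activity scaled between DMSO wells and medium-only wells, then curve-fitted and categorized by curve class.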
* hit, by the source's call; ? = inconclusive; . = no result shown; ! = a repeat was not active; [ ] = remark or other dose. The sample as a whole holds a higher share of hits than the screen did. Unless noted, calls follow the shape of the dose curve; as a rule, active = well fitted curve in the direction sought with a large enough effect; inconclusive = small, poorly fitted or top-dose-only effect, or another doubt; inactive = no such curve, though single readings can be large; an effect the other way counts as inactive or inconclusive. Unless noted, % is scaled to controls: 0 for no effect and ±100 for the full control effect.

SMILES	IL1B secr inh	ALOX12 inh	DT40 TDP1 no CPT	TDP1 cell CPT	HT1080 IDH1KD tx	HT1080-NT tox
CCC(=O)OCOc1ccc(/C=C2/CCC(CN(C)C)C2=O)cc1 (stereo not given)	-0.6	35.5µM*	2.91µM*	2.31µM*	16.4µM*	?
O=C(CCN1CCc2ccccc2C1)c1ccc2c(c1)OCCO2	-0.1	.	3.66µM*	5.8µM*	-8.0%	-6.8%
O=C(NCc1nnnn1-c1ccc(F)cc1)c1ccc(S(=O)(=O)N2CCOCC2)cc1	12.8	-5.6%	?	-16.9%	3.2%	4.2%
CCOC(=O)c1ccc(NC(=O)CSc2ccc(-c3sc(C)nc3C)nn2)cc1	.	7.2%	?	?	.	.
COC(=O)[C@H]1[C@H](CO)[C@H]2Cn3c(ccc(Br)c3=O)[C@H]2N1Cc1ccccc1Cl	.	35.5µM*	.	.	.	.
O=C(Nc1ccccc1)c1cccc(N2C(=O)C3C4C=CC(C5CC45)C3C2=O)c1 (stereo not given)	-55.2*	-2.8%	?	-0.7%	-1.0%	-21.0%
NCCC(O)C(=O)NC1C[C@@H](N)[C@H](O[C@@H]2OC(CN)C(O)C(O)C2O)C(O)[C@H]1O[C@H]1OC(CO)C(O)C(N)C1O (stereo not given in full)	.	.	-8.9%	-7.5%	.	.
CC(C)CCn1c(=O)c2sccc2n2c(CCCC(=O)NCCc3ccccc3)nnc12	.	-22.9%	14.6µM*	14.6µM*	.	.
O=C(NCC1CCCO1)C(c1ccco1)N(Cc1ccc(F)cc1)C(=O)CN1C(=O)c2ccccc2S1(=O)=O (stereo not given)	7.8	-60.8%	-25.6%	-8.6%	10.7%	4.5%
Cc1ccc(Cn2c(=N)n(CC(=O)c3ccccc3)c3ccccc32)cc1	-82.4*	?	3.66µM*	7.31µM*	?	-27.5%
O=C1Nc2ccccc2CCC1Sc1nnc(-c2ccc(Cl)cc2)s1 (stereo not given)	-4.9	1.2%	29.1µM*	?	4.0%	?
CN(CCO)C(=O)c1ccc(N)cc1	.	11.3%	.	.	.	.
CCc1ccc(-n2c(CCC(=O)O)ccc2-c2cccs2)cc1	.	?	-25.1%	-22.0%	.	.
CN(C)/C=C1/Oc2c(ccc3ccccc23)C1=O	1.6	0.2%	?	10.6%	-10.3%	-3.1%
O=C(Cc1coc2cc(O)ccc12)N1CCN(S(=O)(=O)c2ccc(Br)cc2)CC1	?	166.0%	23.1µM*	?	3.2%	-1.2%
Cc1ccc(-c2csc(/C(C#N)=C(\O)CCl)n2)cc1	-72.8*	10.0%	?	?	-13.0%	-20.8%
Cc1onc(-c2ccccc2)c1-c1ccnn1S(=O)(=O)c1ccc(Cl)cc1	.	29.0%	-28.3%	-3.6%	-24.9%	-5.6%
COc1cc(C(=O)OCC(=O)NCc2ccco2)cc(OC)c1OC	-66.9*	-29.4%	-18.4%	0.6%	2.2%	5.8%
COc1ccc(OC)c(NC(=O)Cn2cnc3ccc(S(=O)(=O)N4CCC(C)CC4)cc3c2=O)c1	.	-16.4%	?	23.1µM*	.	.
O=C(COc1ccc(Cl)cc1)N1CCN(Cc2ccc3c(c2)OCO3)CC1	-50.9*!	?	?	?	10.5%	28.0%
CCOC(=O)[C@H]1[C@H]2COc3ccc(Cl)cc3[C@@H]2N2C(=O)CN(Cc3ccc(F)cc3)C(=O)[C@@]12C	-3.1	1.0%	?	?	-1.6%	12.8%
CCOc1ccccc1NC(=O)NCCc1ncc(C)n1CCOC	.	-0.4%	.	.	.	.
CCCCC1=NN(C(=O)c2ccco2)C(O)(C(F)(F)F)C1 (stereo not given)	41.8	-7.4%	0.517µM*	0.517µM*	?	-25.4%
Fc1ccc(/C=N/Nc2ccc(F)cc2)cc1	.	2.24µM*	.	.	.	.
O=c1c2ccccc2nc(-c2ccccc2)n1O	0.0	?	-2.1%	2.06µM*	-5.7%	-1.4%
SMILES	IL1B secr inh	ALOX12 inh	DT40 TDP1 no CPT	TDP1 cell CPT	HT1080 IDH1KD tx	HT1080-NT tox
COc1ccc(CNC(=O)CCCn2nc(C)c3c(C)n(-c4ccc(C)cc4)nc3c2=O)cc1	-0.4	-13.2%	9.2µM*	?	13.9%	7.0%
Cc1ccc(Sc2nc(C)c([N+](=O)[O-])c(C)c2C#N)cc1	.	0.0%	?	?	-11.1%	-1.8%
COc1ccc(/C=N/n2cnc3c([nH]c4ccc(F)cc43)c2=O)cc1CSc1ccccn1	2.7	?	7.31µM*	1.16µM*	24.4%	28.5%
O=C(Cn1c(=O)n(Cc2nc(-c3ccccc3)no2)c(=O)c2cc3c(cc21)OCO3)Nc1cccc(C(F)(F)F)c1	.	-0.6%	9.2µM*	13µM*	.	.
COC(=O)c1ccc(C(=O)OC)c(NC(=O)c2c(-c3ccccc3)c(-c3ccccc3)nn(C)c2=O)c1	.	-21.6%	14.6µM*	?	.	.
O=C(Nc1ccccc1N1CCOCC1)c1ccccc1[N+](=O)[O-]	4.8	-24.2%	-24.9%	-17.9%	7.2%	-0.6%
COc1ccc(NC(=O)N2CCCC3(CCN(C(=O)c4c(C)noc4C)CC3)C2)cc1	.	2.2%[57.4 µM]	0.9%	0.9%	.	.
COc1ccc(C(=O)Nc2ccccc2N2CCOCC2)cc1S(=O)(=O)N1CCOCC1	-0.5	173.6%	?	?	9.1%	15.8%
Fc1ccc(-c2nc3ccc(Cl)cn3c2Cc2ccccc2C(F)(F)F)cc1	22.8	-29.4%	?	?	6.5%	7.8%
COC(=O)N1CCC2(CCN(Cc3cc(C(F)(F)F)cc(C(F)(F)F)c3)CC2)CC1	.	15.0%[57.4 µM]	14.6µM*	?	.	.
Nc1[nH]c2cc([N+](=O)[O-])ccc2c1-c1ccccn1	-11.3	?	?	14.6µM*	?	-10.5%
COC(=O)COc1ccc2c(=O)c(-c3ccc4c(c3)OCCO4)coc2c1	.	-20.2%	.	.	.	.
Cc1ccc(NC(=O)Cn2cc(S(=O)(=O)c3ccc(F)cc3)c(=O)c3cc(F)ccc32)cc1	-7.7	139.4%	-36.1%	?	-1.5%	-1.2%
CC(=O)C1=C(c2ccc(C)c(C)c2)N(C(C)=O)n2c(nnc2-c2ccc(Cl)cc2)S1	.	-24.4%	4.61µM*	5.17µM*	.	.
CC(OC(=O)C1CC1C)C(=O)Nc1ccc(Cl)cn1 (stereo not given)	-9.2	9.7%	-4.5%	-1.0%	-9.9%	-5.7%
CCOC(=O)Cc1csc(SCC(=O)NC2CCC(C(C)(C)CC)CC2)n1 (stereo not given)	.	-59.3%	.	.	.	.
CC(C)(C)c1ccc2c(c1)C(=O)c1ccccc1C2=O	24.9	-29.4%	?	?	-18.4%	-16.6%
Cc1ccc(C(NC(=O)c2ccccc2C)c2cccnc2)cc1C (stereo not given)	.	9.1%	.	.	.	.
O=C1CC(c2ccccc2)N(S(=O)(=O)c2cccc3cccnc23)CCCCCCN1 (stereo not given)	.	24.6%	.	.	.	.
Cc1nn(-c2ccccc2)c(Cl)c1/C=N/Nc1nc2ccccc2[nH]1	-5.1	-0.2%	-28.1%	?	?	?

Screens (PubChem)
